Where a name gives a salt, the structure may show the parent alone.
test system: Saccharomyces cerevisiae BY4741 SeMeCo community; experiment: z-score of subpopulation abundance vs DMSO median, subpopulation auxotrophic for HLUM; higher = larger share of this subpopulation than in DMSO controls; settings: 10 µM; 24 h; SM minimal medium; subpopulation (auxotrophy): HLUM
Description: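 Fluorescent four-plasmid SeMeCo (self-establishing metabolically cooperating S. cerevisiae BY4741 community; plasmids pH-mRuby2, pL-mWasabi, pU-eCFP, pM-TagRFP657) was grown 24 h in minimal SM medium with each Selleck FDA-approved drug at 10 µM in 384-well plates. Cells were fixed and imaged by high-content confocal microscopy. For each auxotrophic subpopulation (and the prototroph), a z-score gives the deviation from the DMSO vehicle-control population median.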

| Compound | z-score of subpopulation abundance |
| --- | --- |
| CN(C)C(=O)Oc1cccc([N+](C)(C)C)c1 [Neostigmine Bromide] | -0.18 |
| CC(=O)O[C@H]1C[C@@H]2CC[C@@H]3[C@H](CC[C@@]4(C)[C@H]3C[C@H]([N+]3(C)CCCCC3)[C@@H]4OC(C)=O)[C@@]2(C)C[C@@H]1[N+]1(C)CCCCC1 [Pancuronium dibromide] | -0.93 |
| N[C@@H]1C[C@H]1c1ccccc1 [Tranylcypromine (2-PCPA) HCl] | 0.28 |
| Cn1cc(C2=C(c3cn(C4CCN(Cc5ccccn5)CC4)c4ccccc34)C(=O)NC2=O)c2ccccc21 | -0.35 |
| CN(C)C(=O)Oc1ccc[n+](C)c1 [Pyridostigmine Bromide] | -1.14 |
| CN[C@@H]1[C@@H](O)[C@@H](O[C@@H]2[C@@H](O)[C@H](O[C@H]3O[C@H](CN)CC[C@H]3N)[C@@H](N)C[C@H]2N)OC[C@]1(C)O.CN[C@@H]1[C@@H](O)[C@@H](O[C@@H]2[C@@H](O)[C@H](O[C@H]3O[C@H]([C@@H](C)N)CC[C@H]3N)[C@@H](N)C[C@H]2N)OC[C@]1(C)O.CN[C@@H]1[C@@H](O)[C@@H](O[C@@H]2[C@@H](O)[C@H](O[C@H]3O[C@H]([C@@H](C)NC)CC[C@H]3N)[C@@H](N)C[C@H]2N)OC[C@]1(C)O [Gentamicin Sulfate] | 0.46 |
| Cc1cc(C(C#N)c2ccc(Cl)cc2)c(Cl)cc1NC(=O)c1cc(I)cc(I)c1O (stereo not given) [Closantel] | 0.27 |
| CN1c2ccccc2C(NCCCCCCC(=O)O)c2ccc(Cl)cc2S1(=O)=O (stereo not given) [Tianeptine sodium] | 0.87 |
| Oc1cc(Cl)ccc1Oc1ccc(Cl)cc1Cl [Triclosan] | 2.06 |
| COc1ccc(C(CN(C)C)C2(O)CCCCC2)cc1 (stereo not given) [Venlafaxine HCl] | -0.19 |
| CCN(CC)CCOC(=O)C(O)(c1ccccc1)c1ccccc1 [Benactyzine hydrochloride] | 1.13 |
| CC[C@H]1[C@@H]2C[C@H]3[C@@H]4N(C)c5ccccc5[C@]45C[C@@H]([C@@H]2[C@H]5O)N3[C@@H]1O [Ajmaline] | -0.76 |
| N#Cc1nn(-c2c(Cl)cc(C(F)(F)F)cc2Cl)c(N)c1[S+]([O-])C(F)(F)F (stereo not given) [Fipronil] | -0.22 |
| CN(C)[C@@H]1C(=O)C(C(N)=O)=C(O)[C@@]2(O)C(=O)C3=C(O)c4c(O)cccc4[C@@](C)(O)[C@H]3C[C@@H]12 [Tetracycline HCl] | -0.58 |
| C=CC[C@]1(O)CC[C@H]2[C@@H]3CCC4=CC(=O)CCC4=C3C=C[C@@]21C [Altrenogest] | -0.9 |
| CC(C)(O)C(Cl)(Cl)Cl [Chlorobutanol] | -0.06 |
| COc1ccc(C(CN(C)C)C2(O)CCCCC2)cc1 (stereo not given) [Venlafaxine] | -0.12 |
| CC[C@@]1(O)C(=O)OCc2c1cc1n(c2=O)Cc2cc3ccccc3nc2-1 [Camptothecin] | -0.44 |
| CC(=O)OCC1=C(C(=O)O)N2C(=O)C(N)C2SC1 (stereo not given) [7-Aminocephalosporanic acid] | -0.76 |
| CCCN1C[C@H](CSC)C[C@@H]2c3cccc4[nH]cc(c34)C[C@H]21 [Pergolide Mesylate] | -0.1 |

| Compound | z-score of subpopulation abundance |
| --- | --- |
| CC(NC(C)(C)C)C(=O)c1cccc(Cl)c1 (stereo not given) [Amfebutamone (Bupropion) HCl] | 0.09 |
| COc1ccc(C=O)cc1 [p-Anisaldehyde] | -0.16 |
| CC[C@@H](C(N)=O)N1CCCC1=O [Levetiracetam] | -0.38 |
| NCC(O)c1ccc(O)cc1 (racemic) [(+,-)-Octopamine HCl] | -0.38 |
| CN1[C@@H]2CC[C@H]1C[C@@H](OC(=O)C(CO)c1ccccc1)C2 (stereo not given in full) [Atropine sulfate monohydrate] | -0.85 |
| C=C(C)[C@H]1Cc2c(ccc3c2O[C@@H]2COc4cc(OC)c(OC)cc4[C@@H]2C3=O)O1 [Rotenone (Barbasco)] | 0.56 |
| CN(C)[C@@H]1C(=O)C(C(N)=O)=C(O)[C@@]2(O)C(=O)C3=C(O)c4c(O)ccc(Cl)c4[C@@](C)(O)[C@H]3C[C@@H]12 [Chlortetracycline HCl] | 0.32 |
| COc1ccc2[nH]cc(CCN)c2c1 [5-Methoxytryptamine] | 0.69 |
| O=C(O[C@H]1C[C@H]2CC[C@@H](C1)[N+]21CCCC1)C(O)(c1ccccc1)c1ccccc1 [Trospium chloride] | -0.2 |
| C[C@@H]1O[C@@H](O[C@H]2C[C@@H](O)[C@]3(CO)[C@H]4[C@H](O)C[C@]5(C)[C@@H](C6=CC(=O)OC6)CC[C@]5(O)[C@@H]4CC[C@]3(O)C2)[C@H](O)[C@H](O)[C@H]1O [Ouabain] | -0.91 |
| CN1[C@@H]2CC[C@H]1C[C@@H](OC(=O)[C@H](CO)c1ccccc1)C2 [Hyoscyamine] | 0.62 |
| CCN1CC2(OC(=O)c3ccccc3NC(C)=O)CCC(OC)C34C1C(CC23)C1(O)CC(OC)C2CC4C1(O)C2OC (stereo not given) [Lappaconitine] | -0.44 |
| COc1cc2c(cc1OC)C1CC(=O)C(CC(C)C)CN1CC2 (stereo not given) [Tetrabenazine (Xenazine)] | 2.34 |
| CCOC(=O)Nc1ccc(NCc2ccc(F)cc2)cc1N [Retigabine] | -0.4 |
| CC(C)N(CCC(C(N)=O)(c1ccccc1)c1ccccn1)C(C)C (stereo not given) [Disopyramide] | 0.82 |
| CN1[C@@H]2C[C@@H](OC(=O)[C@H](CO)c3ccccc3)C[C@H]1[C@@H]1O[C@@H]12 [Scopolamine HBr trihydrate] | -0.22 |
| CC[C@H]1CN2CC[C@]3(C(=O)Nc4ccccc43)[C@@H]2C[C@@H]1/C(=C\OC)C(=O)OC [Rhynchophylline] | 0 |
| CCC1=C[C@H]2CN3CCc4c([nH]c5ccccc45)[C@](C(=O)OC)(C2)[C@H]13 [Catharanthine] | -0.22 |
| COc1ccc2c3c([nH]c2c1)C(C)=NCC3 [Harmaline] | -1.92 |
| NC(=O)CN1CCCC1=O [Piracetam] | 0.98 |
